Compounds without any hit were thinned out: in the full panel of roughly 83,000, 20% have a hit.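 Compound tested at a single concentration for 48 hours in 96-well plates; a percent growth value below 10 was scored as active.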 Active and inactive are the calls of the source.

The assay has as its system M14 melanoma. The assay is described as follows: NCI-60 one-dose screen, 48 h (100 = growth as untreated, 0 = no growth, -100 = all killed). The settings on record: 10 µM unless noted. The method, then:
Growth inhibition of the M14 human tumor cell line is measured as a screen for anti-cancer activity. Cells are grown in 96 well plates and exposed to the test compound for 48 hours. Compounds are tested at a single concentration, which is 10^-5 M for most compounds. The reported endpoint is percent growth (GI% or GIPRCNT), where numbers from 0 - 100% represent growth inhibition, and numbers from -100% - 0 represent cell death. For example, a value of 40 represents 60% growth inhibition. A value of 0 means no net growth occurred over the course of the experiment. A value of -40 indicates 40% of cells at the beginning of the experiment died by the end of the experiment. A value of -100 means all cells are dead at the end of the experiment.
NCI-60 Human Tumor Cell Lines Screen was performed using the standard one-dose NCI protocol, which is described in more detail at https://dtp.cancer.gov/discovery_development/nci-60/default.htm.
Compounds with GIPRCNT values below 10 were considered active. Activity score was based on GIPRCNT using the following formula: […]
Score is 0 for GIPRCNT values of 100 or above, 50 for GIPRCNT values of 0, and 100 for GIPRCNT values of -100.
As for `COc1ccc(-c2nc3sccn3c2-c2ccnc(NCCCNS(=O)(=O)c3ccc(F)cc3)n2)cc1`, the growth was 12.4% (inactive).

For `CCn1cc(C(=O)O)c(=O)c2cc(F)c(N3CCN(S(=O)(=O)c4c(C)cc(C)cc4C)CC3)cc21`, the growth was 75.6% (inactive).

In the case of `COc1cc(C2C=C(C)N=C3SC=CN32)cc(OC)c1OC` (stereo not given), the growth was 107% (inactive).

For the compound `Cn1c(-c2nonc2NC(=O)c2ccc(F)cc2)nc2ccccc21`, the growth was 106% (inactive).

Consider `O=C(O)c1cccc([N+](=O)[O-])c1/C=C/c1ccccc1`, for which the growth is 101% (inactive).

With `COc1ccc(/C=C/c2cc(N3CCOCC3)c3cc(F)c(F)cc3n2)cc1OC`, the growth is 31.6% (inactive).

With `CC1=C(C#N)C(C)(C)C(C#N)=C(C)N1`, the growth was 102% (inactive).

Regarding `CCC(C)NCC(=O)O` (stereo not given), the growth is 99.3% (inactive).

As to `COC12CC(=O)C(C(C)=O)=C(O)C1(C)c1c(O)c(C)c(O)c(C(C)=O)c1O2` (stereo not given), the growth was 66.7% (inactive).

For `COc1cc(NC(=O)CSc2nc3ccc(C)cc3c(=O)n2-c2ccccc2)cc(OC)c1OC`, the growth was 79.9% (inactive).

For the compound `O=C(CNc1c(Cl)cccc1Cl)Nc1ccc(-c2nc3ccccc3s2)cc1`, the growth was 55.7% (inactive).

For the compound `COc1cc2c(cc1OCCCCn1c(-c3cc(=O)c4ccccc4o3)nc3ccccc31)N=C[C@@H]1CCCN1C2=O`, the growth is 105% (inactive).

Regarding `COc1cccc2cc(-c3cc4ccccc4[nH]3)c(=NC(=O)c3ccc(Cl)cc3)oc12`, the growth was -28.9% (active).

On to `O=C(NCCc1c[nH]c2ccccc12)C1Cc2ccccc2CN1C(=O)c1ccco1` (stereo not given), for which the growth is 107% (inactive).

On to `O=C(Nc1cccc(Cl)c1)c1cc([N+](=O)[O-])ccc1O`, for which the growth was 54.9% (inactive).

For the compound `C=C1C(=O)O[C@H]2[C@H]1CC/C(COC(=O)NCCc1cccc(OC)c1)=C\CC[C@@]1(C)O[C@@H]21`, the growth was 29.9% (inactive).

On to `O=C(Nc1ccc(F)c(Cl)c1)c1n[nH]c(=O)c2ccccc12`, for which the growth was 115% (inactive).

Consider `CCC(=O)Oc1cc(/C=C/C(=O)O[C@H]2C[C@H]3CN4CCc5c([nH]c6cc(OC)ccc56)[C@@H]4C[C@@H]3[C@@H](C(=O)OC)[C@@H]2OC)ccc1OC`, for which the growth is 82.5% (inactive).

Take `CC(C)(C)c1cc(-c2nc3ccc(N4CCN(CCO)CC4)cc3[nH]2)cc(C(C)(C)C)c1O`: the growth is -40.5% (active).

Take `Cc1cc(Cl)ccc1OC(C)C(=O)Nc1nnc(C2CC2)s1` (stereo not given): the growth was 113% (inactive).

As to `COc1cc(Cn2c(-c3nonc3N)nc3ccccc32)ccc1C`, the growth was 14% (inactive).

`COc1ccc(C2=NN(c3ccc(S(N)(=O)=O)cc3)C(c3cn(-c4ccccc4)nc3-c3ccc(Cl)cc3)C2)cc1` (stereo not given): the growth is 83.9% (inactive).

On to `CCOC(=O)CC(C#N)(CC(=O)OCC)C(=O)OCC`, for which the growth is 102% (inactive).

Take `Nc1c(C(=O)Nc2cccc(C(F)(F)F)c2)sc2nc3c(cc12)CCCCC3`: the growth is 49.6% (inactive).

Consider `Cc1ccc2c(c1)C(C)Cc1c(N(C)C)ncnc1N2C` (stereo not given), for which the growth was 24.7% (inactive).

Regarding `CCC(c1ccc(OC)cc1)C(CC)c1ccc(O)c(CN2CCCC2)c1` (stereo not given), the growth is -47.4% (active).

With `Cc1cccc(-n2c(C)nc3ccc(NC(=O)NCCCl)cc3c2=O)c1`, the growth was 98.7% (inactive).

In the case of `CCN1C(=S)N(CC)C2Nn3c(s/c(=C4\C(=O)N(C)c5ccccc54)c3=O)=NC21` (stereo not given), the growth was 70.2% (inactive).

In the case of `COC1=CC(c2ccc[nH]2)=N/C1=C\c1[nH]c(C)c(C(=O)CCCCC(=O)NCc2ccccc2)c1C`, the growth was 36.2% (inactive).

On to `COC(=O)c1cc(-c2cccs2)c(C#N)c(N)c1C#N`, for which the growth is 110% (inactive).

For the compound `Cn1cc(C=O)c2ccccc21`, the growth was 103% (inactive).

As to `O=S(=O)(c1ccccc1)n1ccc(-c2ccc3c(c2)CCO3)n1`, the growth was 101% (inactive).

For `COC(=O)C(CC(=O)c1ccc(-c2ccccc2)cc1)c1ccccc1` (stereo not given), the growth was 42.6% (inactive).

In the case of `CC1=CNNc2c3ncnc-3ncn21`, the growth is 108% (inactive).

With `CN(C)C1CCC(NC2=CC(=O)C=CC2=O)CC1` (stereo not given), the growth was 107% (inactive).

On to `O=C1CCC(=O)N1Cc1ccccc1`, for which the growth was 94.7% (inactive).

In the case of `CC(=O)OC[Si](C)(C)c1ccccc1`, the growth was 97.8% (inactive).

With `O=C(CC(O)c1ccncc1)c1ccccc1` (stereo not given), the growth is 90.8% (inactive).

In the case of `C=C1C(=O)O[C@H]2[C@H]1CC/C(COC(=O)NCc1ccc(OC)cc1)=C\CC[C@@]1(C)O[C@@H]21`, the growth was 32.9% (inactive).

For `CN1C(=O)[C@H]2c3c1cccc3[C@@]13NC(=O)O[C@H]1[C@H](CCC3(C)C)C2(C)C`, the growth was 108% (inactive).

Values taken from PubChem BioAssay (NCI).
